Assay results reported in PubChem BioAssay (NCATS).
Records with an inconclusive call do not appear. The source made the active and inactive calls. Calls follow the shape of the dose curve; as a rule, active = well fitted curve in the direction sought with a large enough effect; inconclusive = small, poorly fitted or top-dose-only effect, or another doubt; inactive = no such curve, though single readings can be large; an effect the other way counts as inactive or inconclusive.

Biological target: Transient receptor potential cation channel subfamily V member 1 (Homo sapiens) (UniProt Q8NER1)
Sequence (Q8NER1 whole entry, looked up): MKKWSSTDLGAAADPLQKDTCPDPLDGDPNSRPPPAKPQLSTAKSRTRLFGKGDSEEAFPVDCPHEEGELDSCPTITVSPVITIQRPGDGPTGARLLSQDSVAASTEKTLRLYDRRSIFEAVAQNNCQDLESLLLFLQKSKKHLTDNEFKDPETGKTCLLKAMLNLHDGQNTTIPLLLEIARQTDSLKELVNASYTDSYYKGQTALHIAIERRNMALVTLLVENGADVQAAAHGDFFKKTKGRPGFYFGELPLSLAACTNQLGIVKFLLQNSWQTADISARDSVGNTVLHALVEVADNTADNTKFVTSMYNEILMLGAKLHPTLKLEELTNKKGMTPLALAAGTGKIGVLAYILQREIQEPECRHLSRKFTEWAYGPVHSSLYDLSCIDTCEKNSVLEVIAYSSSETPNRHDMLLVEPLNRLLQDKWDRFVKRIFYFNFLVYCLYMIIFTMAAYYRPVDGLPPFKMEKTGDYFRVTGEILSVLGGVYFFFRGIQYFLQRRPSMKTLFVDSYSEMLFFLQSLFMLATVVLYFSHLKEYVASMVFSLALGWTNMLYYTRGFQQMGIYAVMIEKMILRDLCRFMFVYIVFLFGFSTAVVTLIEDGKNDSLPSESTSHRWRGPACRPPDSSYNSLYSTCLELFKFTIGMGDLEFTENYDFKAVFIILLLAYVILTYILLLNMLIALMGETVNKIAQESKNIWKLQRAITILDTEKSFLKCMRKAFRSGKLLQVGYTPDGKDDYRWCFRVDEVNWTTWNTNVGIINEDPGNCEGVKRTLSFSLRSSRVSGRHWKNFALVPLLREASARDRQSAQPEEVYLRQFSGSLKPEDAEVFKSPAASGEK
Assay: HTS Assay for Compounds that Act as Enhancers of the Vanilloid Receptor 1 (AID 488979)
Conditions: TRPV1-expressing cells, enhancer of channel activity, stimulated with capsaicin at EC20; series mostly up to 41.7 µM; activity change, positive = enhancement: at the top concentration
How it was run: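 Calcium influx kinetics via Fluo-8 (480/520 nm) in TRPV1-expressing cells, 2000/well cultured overnight at 35.5C. Compound-alone read 3 min (agonist phase), followed by EC20 capsaicin challenge for 2 min (enhancer phase).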
Also: 0% is about no effect.

Structure (SMILES) | activity change, positive = enhancement
COc1cc2c(cc1OC)-c1cc(=Nc3c(C)cc(C)cc3C)n(C)c(=O)n1CC2 | 10.9% (inactive)
COCCc1ccc(OCC(O)CNC(C)C)cc1 (stereo unspecified) | 12.4% (inactive)
NC(=O)N1c2ccccc2C=Cc2ccccc21 | -3.98% (inactive)
CCCCCN(CCCCC)C(=O)C(CCC(=O)O)NC(=O)c1ccc(Cl)c(Cl)c1 (stereo unspecified) | -0.432% (inactive)
NC(N)=NC(=O)Cc1c(Cl)cccc1Cl | -0.315% (inactive)
CN(C)CC[C@@H](c1ccc(Br)cc1)c1ccccn1 | 25% (inactive)
CNCCC(Oc1ccccc1OC)c1ccccc1 (stereo unspecified) | 18.4% (inactive)
C[N+](C)(C)CCOC(=O)CCC(=O)OCC[N+](C)(C)C | 4.1% (inactive)
NC(N)=N/N=C/c1c(Cl)cccc1Cl | 21.3% (inactive)
O=C1NCN(c2ccccc2)C12CCN(CCCC(c1ccc(F)cc1)c1ccc(F)cc1)CC2 | 9.48% (inactive)
C[N+](C)(C)CCCCCCCCCC[N+](C)(C)C | 2.71% (inactive)
COc1ccc(CN(CCN(C)C)c2ccccn2)cc1 | -4.47% (inactive)
CC[N+](C)(C)c1cccc(O)c1 | 2.85% (inactive)
c1cnc(N2CCN(Cc3ccc4c(c3)OCO4)CC2)nc1 | 5.57% (inactive)
CC1=C(C)C(=O)C(CCCCC#CCCCC#CCO)=C(C)C1=O | -10.6% (inactive)
CCN1CCc2nc(N)oc2CC1 | 1.08% (inactive)
O=C(O)CN(CCN(CC(=O)O)CC(=O)O)CCN(CC(=O)O)CC(=O)O | -3.43% (inactive)
CC(C)COCC(CN(Cc1ccccc1)c1ccccc1)N1CCCC1 (stereo unspecified) | -4.66% (inactive)

Structure (SMILES) | activity change, positive = enhancement
CCCCNc1c(C(=O)OCC)c(C)nc2c1cnn2CC | -0.801% (inactive)
CC(C)NNC(=O)c1ccncc1 | -8.85% (inactive)
O=C(CCCN1CCC(O)(c2cccc(C(F)(F)F)c2)CC1)c1ccc(F)cc1 | 28.1% (inactive)
CC1=NS(=O)(=O)c2cc(Cl)ccc2N1 | -5.4% (inactive)
Cc1nc2c([nH]1)c(=O)n(C)c(=O)n2Cc1ccco1 | 4.59% (inactive)
COC(=O)[C@@H](N)Cc1ccc(O)c(O)c1 | 4.65% (inactive)
C[C@]12C=CC(=O)C=C1CC[C@H]1[C@@H]3C[C@@H](O)[C@](O)(C(=O)CO)[C@@]3(C)C[C@H](O)[C@@]12F | -2.23% (inactive)
Nc1c2c(nc3ccccc13)CCCC2O (stereo unspecified) | 7.8% (inactive)
CN(C(=O)CCCOc1ccc2[nH]c(=O)ccc2c1)C1CCCCC1 | 9.85% (inactive)
CCOC(=O)C1=C(C)NC(C)=C(C(=O)OC)C1c1cccc(Cl)c1Cl (stereo unspecified) | -13.7% (inactive)
CC(=O)Nc1nnc(S(N)(=O)=O)s1 | -3.85% (inactive)
CC(N=C(NC#N)Nc1ccncc1)C(C)(C)C (stereo unspecified) | 2.21% (inactive)
c1ccc2c(c1)CCCC2C1=NCCN1 (stereo unspecified) | -5.14% (inactive)
CC(=O)OC(C)C[N+](C)(C)C (stereo unspecified) | 6.73% (inactive)
Cc1ccc(=O)n(-c2ccccc2)c1 | -2.06% (inactive)
OC(CCN1CCCCC1)(c1ccccc1)C1CCCCC1 (stereo unspecified) | 24% (inactive)
Cc1nc2sccn2c(=O)c1CCN1CCC(=C(c2ccc(F)cc2)c2ccc(F)cc2)CC1 | -6.07% (inactive)
CCN(CC)CCNC(=O)c1cc(S(C)(=O)=O)ccc1OC | 7.96% (inactive)

Biological target: Thyrotropin receptor (Homo sapiens) (UniProt P16473)
Sequence (P16473 whole entry, looked up): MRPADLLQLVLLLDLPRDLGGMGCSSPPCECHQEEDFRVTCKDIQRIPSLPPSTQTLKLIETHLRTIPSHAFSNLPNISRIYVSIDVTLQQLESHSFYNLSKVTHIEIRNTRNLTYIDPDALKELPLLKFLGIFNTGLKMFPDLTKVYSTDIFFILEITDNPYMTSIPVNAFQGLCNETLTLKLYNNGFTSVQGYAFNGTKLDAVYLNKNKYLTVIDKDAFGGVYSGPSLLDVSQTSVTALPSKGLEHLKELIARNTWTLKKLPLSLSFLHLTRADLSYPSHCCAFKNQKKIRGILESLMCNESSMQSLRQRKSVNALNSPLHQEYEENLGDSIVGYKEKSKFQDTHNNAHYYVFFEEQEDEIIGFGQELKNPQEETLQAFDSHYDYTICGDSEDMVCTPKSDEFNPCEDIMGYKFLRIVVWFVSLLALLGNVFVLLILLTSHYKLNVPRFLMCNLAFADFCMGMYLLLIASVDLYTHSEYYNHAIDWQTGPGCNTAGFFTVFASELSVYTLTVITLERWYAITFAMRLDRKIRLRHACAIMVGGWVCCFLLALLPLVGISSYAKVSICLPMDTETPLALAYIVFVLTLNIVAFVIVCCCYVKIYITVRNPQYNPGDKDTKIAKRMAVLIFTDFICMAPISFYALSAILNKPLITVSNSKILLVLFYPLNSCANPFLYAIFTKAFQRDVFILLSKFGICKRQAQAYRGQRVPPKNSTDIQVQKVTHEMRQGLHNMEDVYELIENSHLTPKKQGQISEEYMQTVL
Assay: qHTS Assay for Antagonists of the Thyroid Stimulating Hormone Receptor (AID 488980)
Conditions: TSHR-expressing cells, cAMP antagonist read-out; series mostly up to 57.5 µM; activity, negative = inhibition: at the top concentration
How it was run: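 Readout is cAMP by HTRF competition between cellular cAMP and cAMP-d2 for a cryptate-labelled antibody. Antagonism was assessed in TSHR-transfected HEK293 cells stimulated with 4 nM TSH (EC80, final) in the presence of RO 20-1724.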

Structure (SMILES) | activity, negative = inhibition
COc1cc2c(cc1OC)-c1cc(=Nc3c(C)cc(C)cc3C)n(C)c(=O)n1CC2 | 0.512% (inactive)
COCCc1ccc(OCC(O)CNC(C)C)cc1 (stereo unspecified) | -1.51% (inactive)
CCCCCN(CCCCC)C(=O)C(CCC(=O)O)NC(=O)c1ccc(Cl)c(Cl)c1 (stereo unspecified) | -1.08% (inactive)
NC(N)=NC(=O)Cc1c(Cl)cccc1Cl | -0.432% (inactive)
CNCCC(Oc1ccccc1OC)c1ccccc1 (stereo unspecified) | 0.0081% (inactive)
C[N+](C)(C)CCOC(=O)CCC(=O)OCC[N+](C)(C)C | -1.68% (inactive)
NC(N)=N/N=C/c1c(Cl)cccc1Cl | 0.0078% (inactive)
O=C1NCN(c2ccccc2)C12CCN(CCCC(c1ccc(F)cc1)c1ccc(F)cc1)CC2 | -1.54% (inactive)
C[N+](C)(C)CCCCCCCCCC[N+](C)(C)C | -1.25% (inactive)
CC[N+](C)(C)c1cccc(O)c1 | -0.825% (inactive)
c1cnc(N2CCN(Cc3ccc4c(c3)OCO4)CC2)nc1 | -1.44% (inactive)
CC1=C(C)C(=O)C(CCCCC#CCCCC#CCO)=C(C)C1=O | 0.564% (inactive)
CCN1CCc2nc(N)oc2CC1 | -2.29% (inactive)
CCCCNc1c(C(=O)OCC)c(C)nc2c1cnn2CC | -1.03% (inactive)
CC(C)NNC(=O)c1ccncc1 | 0.164% (inactive)
O=C(CCCN1CCC(O)(c2cccc(C(F)(F)F)c2)CC1)c1ccc(F)cc1 | -1.63% (inactive)
CC1=NS(=O)(=O)c2cc(Cl)ccc2N1 | -0.282% (inactive)
COC(=O)[C@@H](N)Cc1ccc(O)c(O)c1 | -0.791% (inactive)
C[C@]12C=CC(=O)C=C1CC[C@H]1[C@@H]3C[C@@H](O)[C@](O)(C(=O)CO)[C@@]3(C)C[C@H](O)[C@@]12F | -2.38% (inactive)
Nc1c2c(nc3ccccc13)CCCC2O (stereo unspecified) | -1.09% (inactive)
CN(C(=O)CCCOc1ccc2[nH]c(=O)ccc2c1)C1CCCCC1 | -0.84% (inactive)
CCOC(=O)C1=C(C)NC(C)=C(C(=O)OC)C1c1cccc(Cl)c1Cl (stereo unspecified) | -3.06% (inactive)
CC(=O)Nc1nnc(S(N)(=O)=O)s1 | -1.87% (inactive)
CC(N=C(NC#N)Nc1ccncc1)C(C)(C)C (stereo unspecified) | -1.22% (inactive)
c1ccc2c(c1)CCCC2C1=NCCN1 (stereo unspecified) | -1.49% (inactive)
CC(=O)OC(C)C[N+](C)(C)C (stereo unspecified) | -0.0513% (inactive)
Cc1ccc(=O)n(-c2ccccc2)c1 | -0.368% (inactive)
OC(CCN1CCCCC1)(c1ccccc1)C1CCCCC1 (stereo unspecified) | -0.219% (inactive)
Cc1nc2sccn2c(=O)c1CCN1CCC(=C(c2ccc(F)cc2)c2ccc(F)cc2)CC1 | -0.102% (inactive)
CCN(CC)CCNC(=O)c1cc(S(C)(=O)=O)ccc1OC | -0.376% (inactive)
